Test [1] is described as follows: qHTS assay to identify small molecule agonists of the androgen receptor (AR) signaling pathway in the presence of an antagonist - cell viability counter screen (AID 1259379). Further: nearly all actives have a fitted effect of over 25% in size. Further: potency means the concentration at half of the fitted maximal effect.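 On activity change, negative = cytotoxicity: MDA-kb2 human breast cancer cells carrying an MMTV luciferase reporter; series mostly up to about 92 µM.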 In short, it runs like this: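 Nilutamide-containing (3.0uM final) MDA-kb2 cultures, 3,000 cells/well, were treated with compounds across 15 concentrations. After 16 hr at 37C with no CO2, cell viability was determined by CellTiter-Fluor fluorescence in the luciferase assay wells.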
A general note: In qHTS, concentration-response curves come from the screen itself.

A short description of test [2]: qHTS assay to identify small molecule antagonists of the estrogen receptor beta (ER-beta) signaling pathway - cell viability counter screen (AID 1259382). Further: series mostly up to about 92 µM; nearly all actives have a fitted effect of over 55% in size. Put shortly: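 Viability is scored by CellTiter-Glo luminescence (30 min, room temperature) in ER-beta-UAS-bla HEK293T wells already read for reporter fluorescence. Compound exposure lasts 16 hr at 37C alongside 1nM 17-beta-estradiol in charcoal-stripped serum medium.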

In test [3] the target is Estrogen receptor (Homo sapiens) (UniProt P03372). The experiment in a line: qHTS assay to identify small molecule agonists of the estrogen receptor alpha (ER-alpha) signaling pathway in the presence of an antagonist (AID 1259383; calls by dose curve; further: top concentration of the series differs between compounds; nearly all actives have a fitted effect of over 15% in size). Put shortly:
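Readout was ERE-driven luciferase luminescence in VM7Luc4E2 cells, which express full-length ER-alpha endogenously. Compounds were tested at 15 concentrations for 22hr alongside 10.0nM ICI-182,780 (final concentration).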

Test [4] can be described thus: qHTS assay to identify small molecule agonists or antagonists of the thyroid stimulating hormone receptor (TSHR) signaling pathway - wild type cell line counter screen (AID 1259384; calls by dose curve). In short, it runs like this:
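Wild-type HEK293 cells were plated 18 h at 37 C/5% CO2, pin-dosed with compound plus Ro20-1724 medium, held 30 min at room temperature, then given cAMP-d2 and anti-cAMP-cryptate; fluorescence was read after 1 h. Fifteen concentrations, triplicate.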

Test [5] deals with Thyrotropin receptor (Homo sapiens) (UniProt P16473). Nature of the test: qHTS assay to identify small molecule antagonists of the thyroid stimulating hormone receptor (TSHR) signaling pathway (AID 1259385; calls by dose curve; further: nearly all actives have a fitted effect of over 20% in size). In short, it runs like this:
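TSHR-HEK293 cells were plated and held 18 h at 37C/5% CO2, then given compound plus Ro20-1724 and stimulated with TSH at 1.5 ng/mL final. After 30 min at room temperature, cAMP was detected with cAMP-d2/anti-cAMP-cryptate (1 h) by fluorescence.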

Test [6] in a line: qHTS assay to identify small molecule agonists of the estrogen receptor alpha (ER-alpha) signaling pathway in the presence of an antagonist - cell viability counter screen (AID 1259386).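 Further: series mostly up to about 92 µM; cells exposed to compounds for 22 h at 37 °C before the viability read; nearly all actives have a fitted effect of over 30% in size.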 Put shortly: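 In this counter screen, compound effects on VM7Luc4E2 viability were tested in the presence of the antagonist ICI-182,780 at 10.0nM final. Compounds were dosed at 15 concentrations, exposure lasted 22hr, and the CellTiter-Fluor signal was read.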

The target in test [7] is Progesterone receptor (Homo sapiens) (UniProt P06401). The experiment in a line: qHTS assay to identify small molecule agonists of the progesterone receptor (PR) signaling pathway (AID 1346784; calls by dose curve; further: nearly all actives have a fitted effect of over 30% in size). Put shortly: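 PR-UAS-bla HEK 293T cells (beta-lactamase reporter under UAS) in 2% charcoal-stripped FBS, dosed with 23 nL compound after 6 hr, incubated 16hr at 37C. LiveBLAzer B/G FRET substrate added, fluorescence read after 2 hours.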
Progesterone receptor (Homo sapiens), sequence (P06401 whole entry, looked up): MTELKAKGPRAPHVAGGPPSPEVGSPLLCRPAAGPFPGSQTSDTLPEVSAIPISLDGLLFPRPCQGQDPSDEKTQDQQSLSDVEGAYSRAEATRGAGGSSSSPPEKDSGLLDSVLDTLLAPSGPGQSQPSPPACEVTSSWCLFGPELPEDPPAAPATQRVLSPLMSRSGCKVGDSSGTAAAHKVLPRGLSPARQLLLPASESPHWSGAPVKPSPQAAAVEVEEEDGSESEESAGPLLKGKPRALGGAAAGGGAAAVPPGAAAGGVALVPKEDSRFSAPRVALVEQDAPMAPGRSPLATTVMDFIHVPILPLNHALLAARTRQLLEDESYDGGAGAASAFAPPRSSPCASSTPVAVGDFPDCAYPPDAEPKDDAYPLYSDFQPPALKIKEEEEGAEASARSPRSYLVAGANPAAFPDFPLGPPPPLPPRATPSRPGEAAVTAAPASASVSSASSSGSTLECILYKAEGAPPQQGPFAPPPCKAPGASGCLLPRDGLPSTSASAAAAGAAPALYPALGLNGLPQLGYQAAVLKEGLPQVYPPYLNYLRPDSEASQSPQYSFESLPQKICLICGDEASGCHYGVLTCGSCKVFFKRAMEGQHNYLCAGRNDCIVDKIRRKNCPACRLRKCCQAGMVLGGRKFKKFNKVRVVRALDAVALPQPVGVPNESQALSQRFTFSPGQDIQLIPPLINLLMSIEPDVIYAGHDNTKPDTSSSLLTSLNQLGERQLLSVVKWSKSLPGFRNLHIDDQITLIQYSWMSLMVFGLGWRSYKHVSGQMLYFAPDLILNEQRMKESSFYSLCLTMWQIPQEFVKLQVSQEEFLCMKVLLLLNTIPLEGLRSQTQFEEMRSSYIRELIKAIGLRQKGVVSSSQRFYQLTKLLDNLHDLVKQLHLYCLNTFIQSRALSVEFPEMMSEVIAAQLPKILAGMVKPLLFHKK

Test [8] in a line: qHTS assay to identify small molecule agonists of the progesterone receptor (PR) signaling pathway - cell viability counter screen (AID 1346799; calls by dose curve; further: nearly all actives have a fitted effect of over 45% in size). In short, it runs like this:
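Counter screen in the PR-UAS-bla HEK293T wells (2% charcoal-stripped FBS, 16 h compound exposure at 37 C) after the bla read. CellTiter-Glo added, 30 min at room temperature, luminescence read as cell viability.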

Test [9] in a line: qHTS assay to identify small molecule antagonists of the TGF-beta/Smad signaling pathway - cell viability counter screen (AID 1346824). Further: nearly all actives have a fitted effect of over 50% in size. Put shortly: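 SBE-bla HEK 293T cells were plated overnight at 37 C, then given compounds in DMSO plus TGF-beta1 (added as 0.25 ng/mL solution) for 5 hr. After the bla read, CellTiter-Glo was added to the same wells and luminescence read after 30 min at room temperature.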

Test [10] can be described thus: qHTS assay to identify small molecule agonists of the TGF-beta/Smad signaling pathway - cell viability counter screen (AID 1346829). Further: top concentration of the series differs between compounds; nearly all actives have a fitted effect of over 45% in size. Put shortly: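 SBE-bla HEK 293T cells plated overnight, compound exposure 5 hr at 37 C. Viability read in the same wells by CellTiter-Glo luminescence after 30 min at room temperature, following the beta-lactamase read.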
The target of test [11] is Thyrotropin-releasing hormone receptor (Homo sapiens) (UniProt P34981). Nature of the test: qHTS assay to identify small molecule antagonists of the thyrotropin-releasing hormone receptor (TRHR) signaling pathway (AID 1346877; active means well fitted inhibition curve with a large enough effect in the repeat runs, not every such curve was filed as active; further: series mostly up to about 51 µM). In short, it runs like this: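 Kinetic fluorescence (3 min, 1 s resolution) following stimulation with TRH at 1 nM final; HEK293 cells bearing human TRHR; 5 min compound preincubation at RT; concentration-response over 15 points, triplicates.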
Thyrotropin-releasing hormone receptor (Homo sapiens), sequence (P34981 whole entry, looked up): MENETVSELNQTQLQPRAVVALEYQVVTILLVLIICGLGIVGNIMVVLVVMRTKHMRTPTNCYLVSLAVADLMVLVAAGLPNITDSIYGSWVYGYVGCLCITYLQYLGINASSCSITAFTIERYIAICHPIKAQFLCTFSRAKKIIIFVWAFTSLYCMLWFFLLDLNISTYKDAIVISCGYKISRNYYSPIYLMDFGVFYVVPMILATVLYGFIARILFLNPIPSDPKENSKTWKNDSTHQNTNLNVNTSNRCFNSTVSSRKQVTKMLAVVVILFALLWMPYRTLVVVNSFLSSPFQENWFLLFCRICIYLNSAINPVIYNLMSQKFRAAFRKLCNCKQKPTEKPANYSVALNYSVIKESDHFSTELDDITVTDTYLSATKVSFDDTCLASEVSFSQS

Test [12] has the same target. The experiment in a line: qHTS assay to identify small molecule agonists of the thyrotropin-releasing hormone receptor (TRHR) signaling pathway (AID 1346891; calls by dose curve; further: series mostly up to about 58 µM). In short, it runs like this:
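HEK293 cells expressing TRHR plated 18 h at 37 C/5% CO2, calcium dye-loaded 2 h at 37 C, then compound added (agonist mode); kinetic calcium fluorescence read 3 min at 1 s intervals; 15 concentrations in triplicate.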

A short description of test [13]: Human pregnane X receptor (PXR) small molecule agonists, qHTS cell viability counter screen (AID 1346977). Further: nearly all actives have a fitted effect of over 50% in size. Further: potency means the concentration at half of the fitted maximal effect. In short, it runs like this: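 PXR-Luc HepG2 cells (2,000/well, 5% charcoal-stripped FBS) preincubated 5 hr, then exposed to compounds 24 hr at 37 C. Viability read in the same wells by CellTiter-Fluor fluorescence, reagent added at 23 hr, 1 hr incubation.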

Test [14] concerns the target Progesterone receptor (Homo sapiens) (UniProt P06401). The experiment in a line: qHTS assay to identify small molecule antagonists of the progesterone receptor (PR) signaling pathway (AID 1346795; active means well fitted inhibition curve with a large enough effect in the signal ratio in the repeat runs, not every such curve was filed as active; the % refers to the signal ratio; further: potency means the concentration at half of the fitted maximal effect). In short, it runs like this:
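PR-UAS-bla HEK293T cells with beta-lactamase reporter under UAS control, in 2% charcoal-stripped FBS, treated with compounds plus 1 nM promegestone (R5020, final) for 16 hr at 37C. Read-out: FRET beta-lactamase substrate fluorescence after 2 hr at room temperature.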

Test [15] in a line: qHTS assay to identify small molecule antagonists of the progesterone receptor (PR) signaling pathway - cell viability counter screen (AID 1346798). Further: series mostly up to about 92 µM; nearly all actives have a fitted effect of over 50% in size. Put shortly:
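PR-UAS-bla HEK293T cells, 3,000/well in 2% charcoal-stripped FBS medium, dosed with compounds plus R5020 agonist and incubated 16 h at 37C. Viability then measured in the same wells by CellTiter-Glo luminescence after 30 min at RT.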

Test [16] in a line: qHTS assay to identify small molecule agonists of the estrogen receptor beta (ER-beta) signaling pathway - cell viability counter screen (AID 1259380). Further: nearly all actives have a fitted effect of over 30% in size. Put shortly:
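Steps: plate ER-beta-UAS-bla HEK293T cells, rest 6 hr; add compounds in DMSO; incubate 16 hr at 37C, 5% CO2; add FRET substrate 2 hr; add CellTiter-Glo, wait 30 min at room temperature; read luminescence.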

The nature of test [17]: qHTS assay to identify small molecule agonists of the TGF-beta/Smad signaling pathway (AID 1346859; active means well fitted activation curve with a large enough effect in the signal ratio in the repeat runs, not every such curve was filed as active; the % refers to the signal ratio; further: series mostly up to about 77 µM). In short, it runs like this: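 SBE-bla HEK293T cells plated overnight, then compound exposure for 5 h at 37 C. Beta-lactamase reporter read with LiveBLAzer B/G FRET substrate after 2 h at room temperature, fluorescence at 405 nm excitation, 460/530 nm emission.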
The target in test [18] is Androgen receptor (Homo sapiens) (UniProt P10275). Nature of the test: qHTS assay to identify small molecule agonists of the androgen receptor (AR) signaling pathway in the presence of an antagonist (AID 1259381; calls by dose curve; further: nearly all actives have a fitted effect of over 15% in size). Put shortly: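 Reporter-gene luminescence from MDA-kb2 cells exposed 16hr at 37C (0% CO2) to 15-point compound titrations with 3.0uM final nilutamide as AR antagonist.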
Androgen receptor (Homo sapiens), sequence (P10275 whole entry, looked up): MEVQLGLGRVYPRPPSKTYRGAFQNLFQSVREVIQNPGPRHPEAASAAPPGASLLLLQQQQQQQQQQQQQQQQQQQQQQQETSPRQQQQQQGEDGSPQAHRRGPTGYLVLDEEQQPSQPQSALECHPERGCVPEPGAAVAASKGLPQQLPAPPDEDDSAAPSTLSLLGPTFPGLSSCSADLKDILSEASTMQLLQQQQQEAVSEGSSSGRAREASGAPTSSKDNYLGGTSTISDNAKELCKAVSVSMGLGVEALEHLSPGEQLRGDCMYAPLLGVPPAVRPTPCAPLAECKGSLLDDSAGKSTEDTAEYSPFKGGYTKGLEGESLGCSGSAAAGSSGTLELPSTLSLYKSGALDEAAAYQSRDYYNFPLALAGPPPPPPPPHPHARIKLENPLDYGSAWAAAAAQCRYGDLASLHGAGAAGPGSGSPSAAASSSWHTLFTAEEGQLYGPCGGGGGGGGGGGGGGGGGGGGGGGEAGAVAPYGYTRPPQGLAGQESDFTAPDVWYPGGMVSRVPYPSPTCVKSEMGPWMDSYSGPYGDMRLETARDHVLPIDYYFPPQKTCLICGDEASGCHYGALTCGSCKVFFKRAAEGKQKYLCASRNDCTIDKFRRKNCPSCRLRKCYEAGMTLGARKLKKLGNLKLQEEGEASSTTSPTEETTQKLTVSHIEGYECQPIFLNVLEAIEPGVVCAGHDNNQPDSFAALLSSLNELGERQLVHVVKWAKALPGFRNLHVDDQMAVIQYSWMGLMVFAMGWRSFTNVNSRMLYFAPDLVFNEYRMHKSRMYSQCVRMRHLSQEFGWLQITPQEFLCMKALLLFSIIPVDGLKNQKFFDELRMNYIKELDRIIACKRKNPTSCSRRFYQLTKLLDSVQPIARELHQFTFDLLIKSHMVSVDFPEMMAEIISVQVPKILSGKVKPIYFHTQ

The values below come from PubChem BioAssay (Tox21).

Values without a mark were called inactive. Records with an inconclusive call do not appear. Active and inactive are the calls of the source. Unless noted, the call rests on the fitted dose curve; in most records, active means well fitted curve in the direction sought with a large enough effect in the repeat runs; inconclusive means weak or mixed curves; inactive means no such curve, though single readings can be large; an effect the other way counts as inactive or inconclusive.
On the % scale 0 is the no-effect control and ±100 the full control effect.

Thyrotropin receptor (Homo sapiens), sequence (P16473 whole entry, looked up): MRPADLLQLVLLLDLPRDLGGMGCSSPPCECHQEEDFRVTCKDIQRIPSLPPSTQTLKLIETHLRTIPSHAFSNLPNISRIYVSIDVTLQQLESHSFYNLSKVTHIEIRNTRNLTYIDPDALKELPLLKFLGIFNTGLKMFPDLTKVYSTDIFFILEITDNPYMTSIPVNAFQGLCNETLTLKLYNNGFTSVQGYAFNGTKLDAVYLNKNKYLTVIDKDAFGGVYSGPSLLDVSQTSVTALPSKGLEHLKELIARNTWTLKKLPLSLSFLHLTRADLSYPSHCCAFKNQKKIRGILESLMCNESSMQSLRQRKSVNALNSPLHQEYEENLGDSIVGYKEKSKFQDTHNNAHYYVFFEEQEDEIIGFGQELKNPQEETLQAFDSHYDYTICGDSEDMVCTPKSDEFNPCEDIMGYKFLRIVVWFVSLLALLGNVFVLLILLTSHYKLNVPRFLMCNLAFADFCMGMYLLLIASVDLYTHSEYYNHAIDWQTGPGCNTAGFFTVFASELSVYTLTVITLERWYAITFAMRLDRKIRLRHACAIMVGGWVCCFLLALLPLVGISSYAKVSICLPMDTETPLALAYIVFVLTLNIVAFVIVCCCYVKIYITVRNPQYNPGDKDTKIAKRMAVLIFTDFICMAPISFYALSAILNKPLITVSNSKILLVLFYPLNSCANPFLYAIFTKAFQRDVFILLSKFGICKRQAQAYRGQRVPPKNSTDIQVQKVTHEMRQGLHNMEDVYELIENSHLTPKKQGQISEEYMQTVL
Estrogen receptor (Homo sapiens), sequence (P03372 whole entry, looked up): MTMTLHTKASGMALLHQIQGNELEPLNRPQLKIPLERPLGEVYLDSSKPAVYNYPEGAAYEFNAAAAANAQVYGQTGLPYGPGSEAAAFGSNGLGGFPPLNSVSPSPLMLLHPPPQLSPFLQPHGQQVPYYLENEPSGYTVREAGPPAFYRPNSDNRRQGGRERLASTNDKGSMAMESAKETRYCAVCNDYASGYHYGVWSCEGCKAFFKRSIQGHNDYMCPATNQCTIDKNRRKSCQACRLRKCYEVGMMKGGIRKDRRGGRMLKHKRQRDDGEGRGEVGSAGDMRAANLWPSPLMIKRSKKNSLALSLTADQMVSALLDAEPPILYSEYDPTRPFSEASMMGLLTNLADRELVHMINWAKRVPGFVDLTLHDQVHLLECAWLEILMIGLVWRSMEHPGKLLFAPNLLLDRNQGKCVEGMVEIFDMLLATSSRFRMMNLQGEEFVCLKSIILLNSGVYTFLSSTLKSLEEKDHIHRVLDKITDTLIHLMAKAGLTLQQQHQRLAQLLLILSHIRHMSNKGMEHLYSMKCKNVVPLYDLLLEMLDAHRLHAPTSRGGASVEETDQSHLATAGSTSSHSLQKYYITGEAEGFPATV

Take `CC1(C)CCC[C@]2(C)[C@H]3CC(=O)O[C@]3(C)CC[C@@H]12`: the Potency entry in [1], in test [2], in test [3], in test [5], in test [6] and in [7] was “inactive” in each case. Moreover, the Potency entry in test [8], in [9], in test [10], in [11] and in [13] was “inactive” in each case. The molecule was classed as inactive in test [4] and in test [12].

As to `Cc1cc(C(C)(C)C)cc(C)c1CC1=NCCN1`, the Potency entry in test [1], in test [2], in test [3], in test [5], in [6] and in [7] was “inactive” each time. The Potency entry in [14], in test [15], in test [8], in [9] and in [10] was “inactive” each time. For the same molecule, the molecule was classed as inactive in test [4].

As for `Nc1nc(-c2ccccc2)cs1`, the Potency entry in test [1], in [16], in test [2], in [5], in [6] and in [7] was “inactive” throughout. Moreover, the Potency entry in test [15], in test [8], in test [9], in test [10], in [11] and in test [13] was “inactive” throughout. Also, the molecule was classed as inactive in test [4] and in [12].

Consider `Clc1nnc(Cl)c2ccccc12`, for which the Potency in test [1] is 15.3 µM (active). The Potency result in test [16], in test [2], in test [3], in test [6], in [7] and in test [15] was “inactive” each time. The Potency entry in [8], in [9], in [10], in test [17], in [11] and in test [13] was “inactive” in each case.

Consider `CCCCNS(=O)(=O)c1ccc(C)cc1`, for which the Potency result in test [1], in test [2], in test [3], in [6], in test [7] and in test [15] was “inactive” in each case. In addition, the Potency entry in test [8], in test [9], in test [10], in [17], in test [11] and in test [13] was “inactive” in each case. Besides, in test [12], the molecule was classed as inactive.

Take `CC1=CCC(=C(C)C)CC1`: the Potency result in test [1], in [16], in test [2], in [3], in test [6] and in [14] was “inactive” each time. For the same molecule, the Potency entry in [15], in test [8], in test [9] and in [10] was “inactive” in each case.

In the case of `OC1CCCc2ccccc21` (centres undefined), the Potency result in test [1], in test [16], in test [3], in test [5], in test [6] and in test [7] was “inactive” throughout. Moreover, the Potency result in [14], in test [15], in test [8], in test [9], in test [10] and in [11] was “inactive” in each case. The Potency entry in [13] was “inactive”. Also, the molecule was called inactive in test [4] and in test [12].

On to `CC(C)(C)c1ccc(C(O)CCCN2CCC(C(O)(c3ccccc3)c3ccccc3)CC2)cc1` (centres undefined), for which the Potency in test [1] was 23.7 µM (active). Further, the Potency result in test [3], in test [6], in [7], in [14], in [15] and in test [9] was “inactive” each time. Further, the molecule was classed as inactive in [4].

Take `CN1CCN2c3ccccc3Cc3ccccc3C2C1` (centres undefined): the result in test [18], in test [4] and in test [12] was inactive. Further, the Potency entry in test [3], in test [5], in test [7], in test [15], in test [8] and in test [9] was “inactive” in each case. Further, the Potency entry in test [10], in [17], in [11] and in test [13] was “inactive” each time.

For `C[C@@H](O)[C@H](N)C(=O)O`, the activity change, negative = cytotoxicity is -0.428% [at 19 µM] in test [1]; 2.14% [at 19 µM] in [6]; -0.923% [at 18.9 µM] in [15]; -6.31% [at 19 µM] in [8]; 1.96% [at 15.8 µM] in [10]; 14% [at 19 µM] in test [13]. For the same molecule, the activation in [7] was 0.125% [at 19 µM]; in test [17], 0.576% [at 15.8 µM]; in test [12], 0.352% [at 11.8 µM]. The activity change, negative = inhibition in test [14] is 8.03% [at 18.9 µM]. Further, the viability change, negative = cytotoxic in test [9] was 4.73% [at 15.8 µM]. The activity, negative = inhibition in test [11] was 12.1% [at 10.5 µM].

As for `Cc1ccc(O)c(O)c1`, the Potency entry in test [16], in test [2], in [3], in test [9], in [10] and in test [11] was “inactive” in each case. Further, in test [14], the Potency is 42 µM (active). In addition, in test [12], the call was inactive.

As to `CN1CCN(Cc2cc(-c3ccc4[nH]c(=O)oc4c3)co2)[C@@H](c2ccc(F)cc2)C1`, the Potency entry in test [2], in test [3], in test [5], in test [7], in test [15] and in test [9] was “inactive” throughout. In addition, the Potency entry in test [10], in test [17] and in test [11] was “inactive” in each case. Further, the molecule was classed as inactive in test [4] and in [12]. The Potency in test [14] and in [13] was 46.7 µM (active) each time.
